Tau ThT inhib = tau fibrillization inhibition (ThT binding); P10636; recombinant tau K18 P301L, heparin-induced fibrillization, ThT fluorescence; Potency, µM (series often up to 57.4 µM), inactives show at the highest dose activity, negative = inhibition, hits mostly inhibitors; 2.1% of 270,000 active; AID 1460; note: nearly all actives have a fitted effect of over 55% in size
Target sequence (P10636 561-689 P618L limits assumed): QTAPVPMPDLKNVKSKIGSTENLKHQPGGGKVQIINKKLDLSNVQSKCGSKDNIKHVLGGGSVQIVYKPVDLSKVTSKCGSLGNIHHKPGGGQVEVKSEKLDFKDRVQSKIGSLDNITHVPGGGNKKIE
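Tau K18 P301L fragment (15 uM unlabeled plus 0.24 uM Alexa 594-labeled) in 100 mM sodium acetate pH 7 with compound, fibrillization induced by 20 uM heparin for 6 hr at 37 C. Thioflavin T (30 uM) added, fluorescence read after 1 hr (ex 450, em 510 nm).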
Tau FP inhib = tau fibrillization inhibition (FP). 0.39% of 280,000 active. AID 1468. Potency, µM (series often up to 57.7 µM), inactives show at the highest dose activity, negative = inhibition, hits mostly inhibitors. K18 P301L tau heparin fibrillization, Alexa594 FP, 6 h; note: nearly all actives have a fitted effect of over 55% in size
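Heparin (20 uM) drove fibril formation of recombinant tau K18 P301L, 15 uM unlabeled with 0.24 uM Alexa 594 label, for 6 hr at 37 C in 100 mM sodium acetate pH 7. Fluorescence polarization (555/632 nm) read 1 hr after 30 uM ThT.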
TRb-SRC2 inh = inhibitors of human thyroid hormone receptor beta-SRC2 interaction; P10828; TRbeta-SRC2 peptide binding, fluorescence polarization; receptor liganded with 1 µM T3; Potency, µM (highest dose often 106 µM), inactives show at the top dose activity change, negative = inhibition, actives largely listed as inhibitors; 0.065% of 280,000 active;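 note: plate controls were bound peptide for no effect and peptide without receptor for full effect; nearly all actives have a fitted effect of over 50% in size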
Target sequence (P10828 whole entry, looked up): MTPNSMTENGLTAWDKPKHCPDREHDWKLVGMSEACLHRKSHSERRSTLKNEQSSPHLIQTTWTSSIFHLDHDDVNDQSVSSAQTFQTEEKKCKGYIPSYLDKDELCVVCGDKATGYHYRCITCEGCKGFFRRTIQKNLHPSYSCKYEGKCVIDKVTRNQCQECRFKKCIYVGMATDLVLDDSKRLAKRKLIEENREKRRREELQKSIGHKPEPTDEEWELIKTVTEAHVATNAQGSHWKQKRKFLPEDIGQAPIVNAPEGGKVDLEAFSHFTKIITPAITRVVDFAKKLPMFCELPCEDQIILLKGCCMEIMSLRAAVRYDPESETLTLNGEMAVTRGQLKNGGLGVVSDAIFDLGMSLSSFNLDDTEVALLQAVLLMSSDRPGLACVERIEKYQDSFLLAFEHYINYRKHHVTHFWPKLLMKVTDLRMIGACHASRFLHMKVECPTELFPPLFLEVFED
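Read-out is fluorescence polarization (555 nm excitation, 632 nm emission) of a Texas Red SRC2 coactivator peptide; loss of signal reflects blocked binding to human TRb ligand-binding domain in the presence of 1 uM T3.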
TR SRC2 fluor cs = Texas Red fluorescence interference in TRb-SRC2 counter-screen; TRb/SRC2 Texas Red total fluorescence interference; Potency, µM (top dose mostly 106 µM), without a hit: at the top dose fluorescence change, negative = quenching; 0.29% of 280,000 active; active = well fitted curve in either direction with a large enough effect; inconclusive = small, poorly fitted or top-dose-only effect
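Human TRβ ligand-binding domain (0.6 uM) and Texas Red SRC2 peptide (20 nM) in Tris buffer with 1 uM T3 and 5% DMSO were incubated with pinned compound for 5 hr at ambient temperature. Total fluorescence was computed as S + 2P (555/632 nm).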
Tau fluor cs = counter-screen for tau fibril formation inhibitors. tau K18 P301L (four-repeat tau fragment) Alexa594 fluorescence, heparin fibrillization. Potency, µM (titrated, usually from 57.7 µM), for the others: at the top dose activity change, negative = decrease. 0.93% of 280,000 active; note: nearly all actives have a fitted effect of over 55% in size
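Human K18 P301L tau (15 uM unlabeled plus 0.24 uM Alexa 594-labeled, final) in 100 mM sodium acetate pH 7 was mixed with compound and 20 uM heparin and incubated 6 hr at 37 C.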
* marks the source's active call; other numbers are inactive results; ? = inconclusive; · = no result given; ! = a repeat was not active; [ ] = another dose, or the depositor's remark. Compounds with a hit are over-represented: about 3.1% of the library has one in this group of screens. Unless noted, calls come from the whole dose curve; as a rule, active = well fitted curve in the direction sought with a large enough effect; inconclusive = small, poorly fitted or top-dose-only effect, or another doubt; inactive = no such curve, though single readings can be large; an effect the other way counts as inactive or inconclusive. Unless noted, % is set by controls: 0 for no effect and ±100 for the full control effect; potency is the fitted concentration of half-maximal effect.

SMILES | Tau ThT inhib | Tau FP inhib | TRb-SRC2 inh | TR SRC2 fluor cs | Tau fluor cs
O=C(CSc1nc(COc2ccccc2)nc2ccccc12)NC1CCCC1 | -3% | -8% | -5% | -3% | 15%[2.34 µM]
O=C(COC(=O)c1c(F)cccc1F)c1ccc[nH]1 | -3% | 1% | 14µM* | 16µM*[fluorescent] | -8%
CC(=O)c1ccc(NC(=O)CSc2cn(CC(=O)N(C(C)C)C(C)C)c3ccccc23)cc1 | -10% | -5% | 0% | -1% | -15%
COC(=O)CCC(=O)OC1(C)C(=O)C2=CN(Cc3ccccc3)C(c3ccc(OC)cc3)=CC2=C(Br)C1=O (configuration not stated) | -3%[11.5 µM] | 7%[11.6 µM] | 1%[11.2 µM] | -3%[11.2 µM] | -8%[11.6 µM]
Cc1ccccc1OCCNc1cc(N2CCNCC2)ccc1[N+](=O)[O-] | 16µM* | ? | -1% | -3% | ?
COc1cc(/C=C2\SC(=O)N(CC(=O)Nc3cccc(C)c3)C2=O)cc([N+](=O)[O-])c1O | 13µM* | -2% | 2% | -12% | ?
COC(=O)c1ccccc1NC1=C/C(=N\S(=O)(=O)c2cccs2)c2ccccc2C1=O | ? | -10% | ? | 9% | ?
Cc1nc2nc(SCC(=O)Nc3cccc(Cl)c3)nn2c(C)c1Cc1ccccc1 | -7% | -9% | 2% | -1% | ?
O=C(Nc1ccc2nc(-c3ccco3)c(-c3ccco3)nc2c1)N1CCCCCC1 | 7.1µM* | 14µM* | 11% | 22µM*[quencher] | 8.9µM*[quencher]
COc1cc(C(=O)Nc2ccc(N(C)C)cc2)cc(OC)c1OC | 16µM* | 10% | -3% | -2% | -17%
Cn1cccc1/C=C1\SC(=S)N(CC(=O)O)C1=O | 11µM* | -3% | -8% | -5% | 0%
CN(C)S(=O)(=O)c1cccc(-n2sc3ccccc3c2=O)c1 | ? | ? | -6% | -4% | -22%
CCCCCCCCN=C(N)c1ccc(C(=O)OCC2CCCCC2)cc1 | · | · | -8% | -1% | ·
Nc1nc(Nc2ccccc2F)sc1C(=O)c1ccc(Cl)cc1 | 25µM* | -2% | -1% | 2% | 16µM*[quencher]
CC[C@H](C)[C@@H]1NC(=O)c2cc([N+](=O)[O-])cc(I)c2NCC[C@@H](C(N)=O)NC(=O)[C@H](CCCN=C(N)N)NC1=O | -11% | -7% | -9% | -1% | -9%
Oc1c(Cl)cc(Cl)cc1C=Nc1ccc2c(c1)OCCO2 | 16µM* | -14% | 2% | -3% | -19%
COc1ccc(O)c(/C=N/N=C2/C(=O)Nc3ccccc32)c1 | ? | 2% | -5% | -3% | -12%
CCOc1cc(/C=C/c2ccc3cccc([N+](=O)[O-])c3n2)ccc1OCC(=O)N(C)C | 7.1µM* | 5% | -15% | -7% | -24%
O=C1c2ccccc2C(=O)c2c1oc(C(F)(F)F)c2C(=O)c1ccccc1 | ? | -4% | -4% | -4% | ?
S=C(NCC1CCCO1)NC1CCCC1 (configuration not stated) | -3% | -2% | -12% | -4% | -7%
COc1ccc(SCC(CC(C)C)N2CCN(C)CCC2=O)cc1 (configuration not stated) | · | · | -5% | -1% | ·
CCCn1c2ccccc2c2cnn(CC(=O)Nc3cc(C)c(Cl)cc3OC)c(=O)c21 | -3% | 2% | -4% | 20µM*[quencher] | -8%
CCc1cc2c(SCC(=O)c3ccccc3)ncnc2s1 | -2% | -6% | 9% | -1% | -11%
Cc1ccc(Cl)cc1N1CCN(C(=O)c2cc(S(=O)(=O)N3CCC(C)CC3)cn2C)CC1 | 3% | 4% | -4% | 0% | 12%
Cc1[nH]c2ccccc2c1/C=N/NC(=S)NCc1ccccc1 | ? | -8% | 6% | -6% | 13µM*[quencher]
SMILES | Tau ThT inhib | Tau FP inhib | TRb-SRC2 inh | TR SRC2 fluor cs | Tau fluor cs
CN1/C(=C\C=C2/SC(=S)NC2=O)C(C)(C)c2ccccc21 | 3.5µM* | 1% | ? | ? | ?
CCOc1ccc(CNC(=O)c2ccc3c(c2)c(C)c(C)n3Cc2ccccc2)cc1OC | -6% | 7% | 1% | 1% | -17%
Cn1c(=O)c2c(nc(N/N=C/c3ccc(OC(=O)c4ccco4)cc3)n2Cc2ccccc2Cl)n(C)c1=O | ? | 10% | 0% | -1% | 7.9µM*[quencher]
COC(=O)c1sc2cccc(F)c2c1S(=O)(=O)Nc1cc(OC)cc(OC)c1 | -6% | -10% | -5% | 2% | -24%
O=C(Nc1ccc(Cl)c(Cl)c1)Nc1ccccc1O | ? | -5% | -2% | -2% | 13µM*[quencher]
CCOC(=O)C1=C(O)c2ccccc2C(=O)/C1=C\c1ccc(C)cc1 | 14µM* | ? | -1% | -4% | -16%
CC(=O)NCC(=O)OCc1ccc([N+](=O)[O-])cc1 | 10% | 0% | -5% | -3% | 5%
COc1ccc2occ(C(=O)c3ccccc3)c2c1 | -4% | -2% | 1% | -6% | -2%
COc1cc(CN(C(=S)NCC(=O)NC2CC2)C2CCCC2)cc(OC)c1OC | -10% | 1% | ? | 0.089µM*[quencher] | -11%
CCCC(C)C(=O)Nc1nc(C)c(-c2csc(Nc3ccccc3OC)n2)s1 (configuration not stated) | ? | ? | 13% | 1% | ?
Cc1ccc2nc(-c3c[nH]c4ccccc34)c(Nc3ccc(F)cc3)n2c1 | -11% | ? | -8% | 1% | 5µM*[quencher]
Cc1nc(N)sc1N=Nc1ccc(Br)cc1 | 4µM* | 8% | -3% | -10% | 16µM*[quencher]
Cc1cccc(OCC(=O)Nc2nc3ccc([N+](=O)[O-])cc3s2)c1C | -15% | -1% | -10% | 2% | -19%
CCCCc1cc(=O)oc2cc(OCc3nn[nH]n3)ccc12 | -9% | 14% | -8% | -6% | -8%
O=c1c2ccccc2sn1-c1ccc(S(=O)(=O)N2CCCC2)cc1 | 11µM* | ? | · | · | -16%
CC(=O)Nc1ccc(N=Cc2ccc[nH]2)cc1 | -8% | 4% | -6% | 3% | 2%
COc1cccc2c1C(=O)c1c(O)c3c(c(O)c1C2=O)C[C@@](O)(C(=O)CO)C[C@@H]3O[C@H]1C[C@H](N)[C@H](O)[C@H](C)O1 | 3.2µM* | 25µM* | 22µM*! | 100µM*[fluorescent] | -6%
COC(=O)CCC(=O)OC1(C)C(=O)C2=CN(CC3CC3)C(c3ccc(OC)cc3)=CC2=C(Br)C1=O (configuration not stated) | 11µM*! | ? | 4%[11.2 µM] | -3%[11.2 µM] | -4%[11.6 µM]
CCOC(=O)c1ccc(NC(=O)Nc2ccc3snnc3c2)cc1 | 4% | 11µM* | 5% | -5% | -25%
CN1CCc2c(sc3c2C(=O)NC(c2ccc(OC(=O)c4ccc(Cl)cc4)cc2)N3)C1 (configuration not stated) | 6.3µM* | -4% | -4% | -3% | -12%
COc1ccc(NCc2cc3cc4c(cc3n(CC(=O)Nc3ccc(F)cc3F)c2=O)OCO4)cc1 | -10% | 16% | 2% | 1% | ?
C[C@H]1C(c2ccccc2)=NN(c2ccccc2)[C@@H]1CO | ? | ? | -2%[201 µM] | 1%[201 µM] | ?
